Measurements as given in PubChem BioAssay (Tox21).
Several values for one entry are separate records, joined by “and”; a condition that tells them apart may be missing. Identical values can stand only once. Results filed as inconclusive are left out. Some compounds were tested as several samples or in several runs, with calls that do not always agree. Activity calls are given as the source filed them. Unless noted, calls come from the whole dose curve.

Tests used:
[1] = target: Thyrotropin receptor (Homo sapiens) (UniProt P16473); test: qHTS assay to identify small molecule agonists of the thyroid stimulating hormone receptor (TSHR) signaling pathway (AID 1224843); note: nearly all actives have a fitted effect of over 45% in size
Sequence of Thyrotropin receptor (Homo sapiens) (P16473 whole entry, looked up): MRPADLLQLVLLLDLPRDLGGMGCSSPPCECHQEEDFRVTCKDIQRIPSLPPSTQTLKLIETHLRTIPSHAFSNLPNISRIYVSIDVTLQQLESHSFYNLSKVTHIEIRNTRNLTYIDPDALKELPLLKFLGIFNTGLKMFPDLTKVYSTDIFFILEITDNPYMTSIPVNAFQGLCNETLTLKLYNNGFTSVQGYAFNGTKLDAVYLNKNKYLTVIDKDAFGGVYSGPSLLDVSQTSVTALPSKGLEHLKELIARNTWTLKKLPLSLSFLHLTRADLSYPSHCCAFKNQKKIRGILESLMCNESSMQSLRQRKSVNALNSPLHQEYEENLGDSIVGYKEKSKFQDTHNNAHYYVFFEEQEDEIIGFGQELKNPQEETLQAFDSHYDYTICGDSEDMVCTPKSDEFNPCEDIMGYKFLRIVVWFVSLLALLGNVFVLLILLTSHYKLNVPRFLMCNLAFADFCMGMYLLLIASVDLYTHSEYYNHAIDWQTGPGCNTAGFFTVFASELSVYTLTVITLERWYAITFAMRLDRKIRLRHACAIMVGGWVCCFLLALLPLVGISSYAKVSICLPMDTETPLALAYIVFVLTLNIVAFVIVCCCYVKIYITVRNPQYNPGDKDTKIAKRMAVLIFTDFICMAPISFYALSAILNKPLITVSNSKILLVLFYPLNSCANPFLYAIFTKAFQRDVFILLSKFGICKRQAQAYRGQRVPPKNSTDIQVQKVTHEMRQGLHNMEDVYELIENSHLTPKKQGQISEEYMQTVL
Summary of the method: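 HEK293/TSHR, 800 cells/well; cpd 30 min RT; add cAMP-d2 + anti-cAMP-cryptate, 1 h RT; fluorescence read on plate reader. 15-pt titration, n=3.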

[2] = qHTS assay to identify small molecule agonists of the hypoxia (HIF-1) signaling pathway - cell viability counter screen (AID 1224844); note: nearly all actives have a fitted effect of over 50% in size
Summary of the method: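 Cytotoxicity measured by CellTiter-Glo ATP luminescence in the wells also read for beta-lactamase signal. Cells were HRE-bla ME-180 (2,000/well, 0.5% dialyzed FBS), exposed to compounds for 17 h at 37C.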

[3] = qHTS assay to identify small molecule agonists of H2AX (AID 1224845; active = well fitted activation curve with a large enough effect in the signal ratio in the repeat runs, not every such curve was filed as active; the % refers to the signal ratio)
Summary of the method: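 Wild-type CHO-K1 cells, plated overnight, exposed 3hr at 37C to 15 concentrations (0.76% DMSO final). Lysed, then HTRF anti-pH2AX (S139) cryptate and anti-H2AX-d2 antibodies, 24 hr room temperature; 665/620 nm emission read.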

[4] = qHTS assay to identify small molecule agonists of the hypoxia (HIF-1) signaling pathway (AID 1224846; active = well fitted activation curve with a large enough effect in the signal ratio in the repeat runs, not every such curve was filed as active; the % refers to the signal ratio)
Summary of the method: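 Compounds added to ME-180 cells carrying hypoxia-response-element beta-lactamase reporter (0.5% dialyzed FBS, 5 h preplating), 17 h at 37C; agonist activity detected by CCF4-AM B/G FRET read-out.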

[5] = qHTS assay to identify small molecule agonists of H2AX - cell viability counter screen (AID 1224847); note: top concentration of the series differs between compounds; nearly all actives have a fitted effect of over 30% in size
Summary of the method: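 Viability of CHO-K1 (wild type) cells after 3 hr compound exposure was measured by CellTiter-Glo luminescence.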

[6] = qHTS assay to identify small molecule antagonists of the estrogen related receptor (ERR) signaling pathway from Tox21 library (AID 1224848; active = well fitted curve in the direction sought with a large enough effect in the repeat runs; an effect the other way counts as inactive or inconclusive; note: nearly all actives have a fitted effect of over 50% in size)
Summary of the method: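 Compounds dissolved in DMSO are pin-transferred onto ERR reporter cells (2,000 per well) that have settled for 6 h at 37 C. Plates then incubate 18 h at 37 C before ONE-Glo luciferase reagent and a luminescence read 30 min later.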

[7] = qHTS assay to identify small molecule agonists of the estrogen related receptor (ERR) signaling pathway from Tox21 library (AID 1224849); conditions: ERR reporter cell line, ONE-Glo luciferase, 18 h; at 92.4 µM (top of the series) unless noted; note: nearly all actives have a fitted effect of over 15% in size
Summary of the method: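 Luminescent agonist read-out (One-Glo, 30-minute room-temperature incubation) following 18-hour compound treatment at 37 C of the ERR cell line, which had been plated 6 hours before dosing.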

[8] = qHTS RealTime-Glo MT Cell Viability Assay in HEK293 cells - 32 hour (AID 1224868; active = well fitted curve in the direction sought with a large enough effect in the repeat runs; an effect the other way counts as inactive or inconclusive; note: top concentration of the series differs between compounds; nearly all actives have a fitted effect of over 50% in size)
Summary of the method: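 Nonlytic real-time viability readout: viable cells convert prosubstrate to NanoLuc substrate, giving luminescence proportional to live cell number. HEK293, 600 cells/well, compound added after 5 h, continuous culture at 37 C.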

[9] = A CellTox Green Cytotoxicity Assay to monitor cytotoxicity in HEK293 cells - 0 hour (AID 1224869; active = well fitted curve in the direction sought with a large enough effect in the repeat runs; an effect the other way counts as inactive or inconclusive; note: nearly all actives have a fitted effect of over 50% in size; note: potency is the fitted concentration of half-maximal effect)
Summary of the method: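 Fluorescence from a DNA-binding dye excluded by viable cells was measured repeatedly in the same HEK293 wells (600 cells/well) during continuous compound exposure at 37 C. Each assay gives one read point: 0, 8, 16, 24, 32 or 40 h.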

[10] = qHTS RealTime-Glo MT Cell Viability Assay in HepG2 cells - 24 hour (AID 1224867; active = well fitted curve in the direction sought with a large enough effect in the repeat runs; an effect the other way counts as inactive or inconclusive; note: nearly all actives have a fitted effect of over 50% in size)
Summary of the method: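 Luminescence read-out: viable HepG2 cells reduce a prosubstrate to a NanoLuc substrate, giving a signal proportional to live cell number. Reads taken at 0, 8, 16, 24, 32 and 40 h of compound exposure at 37 C.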
% is set by controls: 0 for no effect and ±100 for the full control effect.

CCC(C)C1CCCCC1=O (centres undefined)
inactive: Potency [1] | Potency [2] | outcome [3] | outcome [4] | Potency [5] | Potency [6] | activity change, positive = activation [7] 3.66% | Potency [8] | Potency [9]

CC/C=C\CC/C=C/C(OCC)OCC
inactive: Potency [1] | Potency [2] | outcome [3] | outcome [4] | Potency [5] | Potency [6] | activity change, positive = activation [7] 2.27% | Potency [9]

O=C(O)COc1nn(Cc2ccccc2)c2ccccc12
inactive: Potency [1] | Potency [2] | outcome [3] | outcome [4] | Potency [5] | Potency [6] | activity change, positive = activation [7] 0.25% [at 42.5 µM] | Potency [8] | Potency [9]

CC(C)(CC(=O)O)C(=O)O
inactive: Potency [1] | Potency [2] | outcome [3] | outcome [4] | Potency [5] | Potency [6] | Potency [10] | Potency [8] | Potency [9]

CN(C)CCCSc1ccccc1NC(=O)/C=C/c1ccccc1
active: Potency [9] 16.9 µM
inactive: Potency [1] | Potency [2] | outcome [3] | outcome [4] | Potency [5] | Potency [6] | Potency [8]

CC(C)(C)NCCNC(C)(C)C
inactive: Potency [1] | Potency [2] | outcome [3] | outcome [4] | Potency [5] | Potency [6] | Potency [10] | Potency [8] | Potency [9]

COc1cc(C(=O)N2CCCCCCC2)cc(OC)c1OC
inactive: Potency [1] | Potency [2] | outcome [3] | outcome [4] | Potency [6] | activity change, positive = activation [7] 8.77% [at 42.5 µM] | Potency [10] | Potency [8] | Potency [9]

CCCCOCCOCCOCCCC
inactive: Potency [1] | Potency [2] | outcome [3] | outcome [4] | Potency [5] | Potency [6] | Potency [9]

CC(C)CCCC(C)N (centres undefined)
inactive: Potency [1] | Potency [2] | outcome [3] | outcome [4] | Potency [5] | Potency [6] | Potency [10] | Potency [8] | Potency [9]

O=C1CCCCCCCCCCCN1
inactive: Potency [1] | Potency [2] | outcome [3] | outcome [4] | Potency [5] | Potency [10] | Potency [8] | Potency [9]

Cc1[nH]c(=O)c(C#N)cc1-c1ccc2nccn2c1
inactive: Potency [1] | Potency [2] | outcome [3] | outcome [4] | Potency [5] | Potency [10] | Potency [8] | Potency [9]

COc1c(N2C[C@@H]3CCCN[C@@H]3C2)c(F)cc2c(=O)c(C(=O)O)cn(C3CC3)c12
inactive: Potency [1] | Potency [2] | outcome [3] | outcome [4] | Potency [5] | Potency [6] | Potency [9]

CCCCCCCCCCCCCC=O
inactive: activation [1] 4.61% [at 8.39 µM] | activity change, negative = cytotoxicity [2] 0.368% [at 6.97 µM] | activation (H2AX phosphorylation) [3] -4.49% [at 14 µM] | activation [4] -0.206% [at 7.01 µM] | activity change, negative = cytotoxicity [5] 0.845% [at 14 µM] | activity, negative = inhibition [6] -0.715% [at 8.39 µM] | activity change, negative = cytotoxicity [10] -6.68% [at 6.97 µM] | activity change, negative = cytotoxic [8] 5.71% [at 6.97 µM] | cytotoxicity [9] -4.46% [at 6.97 µM]

NC(=O)Nc1ccccc1
inactive: Potency [1] | Potency [2] | outcome [3] | outcome [4] | Potency [5] | Potency [6] | Potency [8] | Potency [9]

C=C(C)C(=O)OCCCCCCCC(C)C
inactive: Potency [1] | Potency [2] | outcome [3] | outcome [4] | Potency [5] | Potency [6] | Potency [10] | Potency [8] | Potency [9]

OC[C@]1(O)OC[C@@H](O)[C@H](O)[C@@H]1O
inactive: Potency [1] | Potency [2] | outcome [3] | outcome [4] | Potency [5] | Potency [8] | Potency [9]

CC(=O)OCC(CCn1cnc2cnc(N)nc21)COC(C)=O
inactive: Potency [1] | Potency [2] | outcome [3] | outcome [4] | Potency [5] | Potency [10] | Potency [8] | Potency [9]

C[N+](C)(C)CC(O)CC(=O)[O-] (centres undefined)
inactive: Potency [1] | Potency [2] | outcome [3] | outcome [4] | Potency [5] | Potency [6] | Potency [10] | Potency [8] | Potency [9]

CCOC(=O)CC(C)=O
inactive: Potency [1] | Potency [2] | outcome [3] | outcome [4] | Potency [5] | Potency [10] | Potency [8] | Potency [9]

CC(=O)OC/C=C(\C)CC/C=C(\C)CCC=C(C)C
inactive: Potency [1] | Potency [2] | outcome [3] | outcome [4] | Potency [6] | activity change, positive = activation [7] 1.18% and 2.19% | Potency [10] | Potency [8] | Potency [9]

O=c1n(CCO)c(=O)n(CCO)c(=O)n1CCO
inactive and 43.6 µM (active): Potency [9]
inactive: Potency [1] | Potency [2] | outcome [3] | outcome [4] | Potency [5] | Potency [10] | Potency [8]

N#Cc1ccc(C2CCCc3cncn32)cc1 (centres undefined)
inactive: Potency [1] | Potency [2] | outcome [3] | outcome [4] | Potency [5] | activity change, positive = activation [7] -20.4% [at 42.5 µM] | Potency [10] | Potency [9]

Cc1ccc(C#N)cc1
inactive: Potency [1] | Potency [2] | outcome [3] | outcome [4] | Potency [6] | activity change, positive = activation [7] 1.46% | Potency [10] | Potency [8] | Potency [9]

C=C[Si](OC(=C)C)(OC(=C)C)OC(=C)C
inactive: Potency [1] | Potency [2] | outcome [3] | outcome [4] | Potency [5] | Potency [6] | Potency [10] | Potency [9]

O=c1cc(CO)occ1O
inactive: Potency [1] | Potency [2] | outcome [3] | outcome [4] | Potency [5] | Potency [6] | Potency [10] | Potency [8] | Potency [9]
